# Results taken from PubChem BioAssay AID449762 (Southern Research Specialized Biocontainment Screening …, 2010).
# Out of some 330,000 compounds screened, about 1,900 (0.58%) were called active. Not shown: some 4% with an inconclusive outcome. The list is a sample of the results. Potency and affinity values are given separately. Unmarked numbers belong to inactive results. No stated cut-off is given here; in the data, inconclusive means inhibition above about 70% without an active follow-up result; inactive means below that.
# Test: M. tuberculosis growth inhibition, HTS (AID 449762);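 further: bacterial growth assessed after seven days of incubation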
# Settings: M. tuberculosis H37Rv growth inhibition, 7H9 media; at 25 µM; active compounds read high
row,Structure (SMILES),inhibition
1,COc1ccccc1N1CCN(c2ccc3ccccc3n2)CC1,1.84%
2,COc1ccccc1N1CCN(c2ccc(Cl)nn2)CC1,0.36%
3,CCCNC(=O)NC(=O)COC(=O)c1cccc(NS(=O)(=O)c2ccc(F)c(F)c2)c1,5.38%
4,CC1(C2CC2)NC(=O)N(CC(=O)N2CCN(c3ccccc3)CC2)C1=O (stereo not given),-0.6%
5,Nc1nc(-c2ccco2)nn1C(=O)CCc1ccccc1,6.17%
6,CC(=O)c1ccc(NC(=O)C2=CC(c3cccs3)=NS(=O)(=O)N2C)cc1,2.16%
7,CC(=O)Nc1ccc(NC2=CC(=O)c3ccccc3C2=O)cc1,3.89%
8,NS(=O)(=O)c1ccc(NC2=CC(=O)C(=O)c3ccccc32)cc1,11.2%
9,O=c1[nH]c(Nc2ccc(F)cc2)cc2ccccc12,-14.1%
10,O=c1[nH]c(Nc2ccccc2)cc2ccccc12,0.07%
11,COC(=O)CN(c1ccc(C)cc1)S(=O)(=O)c1c(C)[nH]c(=O)[nH]c1=O,-6.71%
12,C=CCSc1nnc(NC(=O)c2ccc(N3CCCC3=O)cc2)s1,-1.46%
13,C=CC[C@H](CC(=O)NCCO)C(=O)NC[C@@H](OC(=O)[C@@H](CC=C)CC(=O)OC(C)(C)C)c1ccccc1,-4.9%
14,Cc1ccc(S(=O)(=O)N2CCN(c3ccc(C(F)(F)F)cc3[N+](=O)[O-])CC2)cc1,16%
15,Cc1cc(N2CCN(c3ccc([N+](=O)[O-])c4cccnc34)CC2)c2ccccc2n1,-7.93%
16,CCC1(CC)C(=O)N(Cc2ccccc2)C(=O)N(Cc2ccccc2)C1=O,-1.75%
17,CCN(c1ccccc1)S(=O)(=O)c1ccc(OC)c(NC(=O)Cc2ccccc2OC)c1,-3.76%
18,CCN(CCNC(=O)C1CC(=O)N(CCc2ccccc2)C1)c1ccccc1 (stereo not given),-5.61%
19,COc1cccc(/C=N/NC(=S)NC2CC3CC2C2C=CCC32)c1O (stereo not given),-6.6%
20,CCOc1ccc(/C=N/NC(=S)NC2CC3CC2C2C=CCC32)cc1 (stereo not given),7.16%
21,CC1CCCCC12NC(=O)N(CC(=O)NNC(=O)c1ccc(Br)cc1)C2=O (stereo not given),1.45%
22,CCSc1nnc(NC(=O)CSC2=NN3CCCC(=O)N=C3S2)s1,2.54%
23,CN(c1cccc(NC(=O)Cc2ccccc2)c1)S(C)(=O)=O,5.18%

row,Structure (SMILES),inhibition
1,O=C(NC(C(=O)N/N=C/c1ccccc1)c1n[nH]c(=O)c2ccccc12)c1ccccc1 (stereo not given),2.9%
2,O=C(NC(C(=O)N/N=C/c1ccncc1)c1n[nH]c(=O)c2ccccc12)c1ccccc1 (stereo not given),2.1%
3,COc1ccc(CC(=O)Nc2ccccc2N2CCCC2)cc1,0.8%
4,Cc1ccc(C2CC(=O)C=C(O)C2)cc1 (stereo not given),9.89%
5,COc1ccc(CNC(=O)NCCc2c[nH]c3ccccc23)cc1,9.15%
6,CSc1ccccc1NC(=O)COc1nsnc1N1CCOCC1,2.19%
7,Cc1cccc(NC(=O)CSc2nc(N)c(NC(=O)c3ccccc3F)c(=O)[nH]2)c1,-17.1%
8,COC(=O)c1ccc2[nH]c(C(C)(C)O)c(C)c2c1,-3.19%
9,c1ccc(C2Oc3ccccc3C3CC(c4cccs4)=NN32)cc1 (stereo not given),-7.12%
10,COc1ccc(C2=NN3C(C2)c2ccccc2OC3c2cccs2)cc1 (stereo not given),-3.24%
11,COC(=O)COc1cc(=O)oc2ccc(NS(=O)(=O)c3ccccc3)cc12,11.6%
12,Cn1cc(C(=O)c2cccc(Cl)c2Cl)cc1C#N,-7.62%
13,COc1ccc(C)cc1NS(=O)(=O)c1ccc(NC(=O)CN(c2cc([N+](=O)[O-])ccc2C)S(C)(=O)=O)cc1,0.68%
14,Cc1ccc([N+](=O)[O-])cc1N(CC(=O)NC1CCCC1)S(C)(=O)=O,-1.93%
15,CCN1CCN(C(c2cc(OC)c(OC)c(OC)c2)c2nnnn2C(C)C)CC1 (stereo not given),-6.3%
16,CCN1C(=NCCc2ccc([N+](=O)[O-])cc2)N[C@@H](c2ccccc2)[C@H](C(=O)OC)[C@H]1C,-8.81%
17,CCN1C(=NCCc2cccnc2)N[C@@H](c2ccccc2)[C@H](C(=O)OC)[C@H]1C,-0.82%
18,COc1ccc(Nc2oc(-c3ccccc3)nc2C#N)cc1,-0.48%
19,FC(F)(F)c1ccc(-n2cnc3ccccc32)nc1,-0.78%
20,COC(=O)c1ccc(N2CCN(c3ccccc3)CC2)nc1,-3.88%
21,Cc1c(Nc2nc(-c3ccccc3)cs2)c(=O)n(-c2ccccc2)n1C,0.86%
22,CCOC(=O)c1c(NC(=O)c2cc3n(n2)C(C(F)(F)F)CC(c2ccccc2)N3)sc(C)c1C (stereo not given),-4.24%
23,CC(C)(C)C(=O)N1CCN(CCN2C(=O)c3cccc4cccc(c34)C2=O)CC1,-4.28%

row,Structure (SMILES),inhibition
1,O=C(C(c1ccccc1)c1ccccc1)N1CCN(CCN2C(=O)c3cccc4cccc(c34)C2=O)CC1,-9.17%
2,O=C(OCC#CCSc1nnc(-c2cccc3ccccc23)o1)c1ccc2ccccc2c1,8.92%
3,O=C(OCC#CCSc1nnc(-c2cccc3ccccc23)o1)c1cc2ccccc2o1,36.1%
4,CN1CCN(S(=O)(=O)c2ccc(SCCOc3ccc(Cl)cc3)nc2)CC1,-1.28%
5,CN1CCN(S(=O)(=O)c2ccc(SCCOc3ccccc3)nc2)CC1,-0.98%
6,Cc1c(S(=O)(=O)N2CCCCC2)c(=O)n(C)c(=O)n1C,-9.81%
7,CN1C(=O)N(C)C2(c3ccccc3)N(C(C)(C)C)C(=O)NC12c1ccccc1 (stereo not given),-0.92%
8,Cc1ccc2cc(C)c(N3CCN(c4ccc(F)cc4)CC3)nc2c1,0.67%
9,Cc1ccc2cc(C)c(N3CCC(C)CC3)nc2c1,-2.14%
10,CN(Cc1ccc(Cl)s1)C(=O)CSc1nnc(C2CC2)n1C1CC1,2.1%
11,CN(Cc1ccc(Cl)s1)C(=O)CNC(=O)CNC(=O)c1ccc(Cl)cc1Cl,0.015%
12,O=C(COc1ccc(Cl)cc1Cl)Nc1ccc(-c2ccc(N3CCOCC3)nn2)cc1,27.4%
13,Cc1ccc2c(c1)C1C[N+](C)(CC(=O)Nc3ccccc3Cl)CCC1N2C(=O)c1ccccc1Cl (stereo not given),21.9%
14,Cc1ccc2c(c1)C1C[N+](C)(CC(=O)c3ccccc3)CCC1N2C(=O)c1ccccc1Cl (stereo not given),-0.23%
15,CC(C)[C@H](NC(=O)c1ccccc1F)C(=O)Nc1nc2c(s1)CCCC2,-0.81%
16,COc1cccc(-c2nc(CS(=O)(=O)CC(=O)Nc3ccccc3Br)c(C)o2)c1,-5.15%
17,Cc1cc(N2CCCCC2)n2ncc(-c3ccc(Cl)cc3)c2n1,94.8%
18,Cc1cc(C)n2cc(-c3ccc(Cl)cc3)c(C(=O)O)c2n1,5.32%
19,Cc1nn(C)c(C)c1C1C(C#N)=C(N)Oc2n[nH]c(C)c21 (stereo not given),4.26%
20,CC(C)c1ccc(CNc2c([N+](=O)[O-])c(=O)oc3ccccc23)cc1,4.35%
21,Cc1cccc(NN=C2c3ccccc3-c3ccccc32)c1,3.47%
22,O=C(O)c1cc(NN=C2c3ccccc3-c3ccccc32)ccc1Cl,14%
23,COc1ccc(-n2c(COc3ccc4c(c3)OCO4)nnc2SCC(=O)O)cc1,14.8%

row,Structure (SMILES),inhibition
1,Cc1cc2occ(CC(=O)NC3(C)CCS(=O)(=O)C3)c2cc1C (stereo not given),-9.66%
2,CCOc1ccc(CNc2ccc3c(c2)ncn3C(C)(C)C)cc1,-2.96%
3,CN(C)c1ccc(CNc2ccc3c(c2)ncn3C(C)(C)C)cc1,8.27%
4,CC(C)(C)n1nnnc1C(c1cccc(C(F)(F)F)c1)N1CCC(O)CC1 (stereo not given),2.3%
5,Cc1ccc(-c2noc(C3CCCN(C(=O)c4ccc(Cl)cc4)C3)n2)o1 (stereo not given),0.38%
6,Cc1ccc(-c2noc(C3CCCN(C(=O)c4ccccc4)C3)n2)o1 (stereo not given),2.39%
7,COc1cccc(C(=O)NNC2=C(C(=O)C(F)(F)F)CCC2)c1,0.71%
8,O=C(Nc1cccc(S(=O)(=O)NC2=NCCCCC2)c1)c1cc(-c2ccccc2)nc2ccccc12,4.99%
9,CCn1c(SCC(=O)N2CCCCC2C)nnc1-c1ccco1 (stereo not given),-6.38%
10,Cc1cccc2cc(/C=N/NC(=O)[C@H]3C[C@@H]3c3ccccc3)c(Cl)nc12,1.65%
11,O=C(N/N=C/c1cc2ccccc2nc1Cl)[C@H]1C[C@@H]1c1ccccc1,22.8%
12,N#Cc1ccc(OCC(=O)Nc2cccc(S(=O)(=O)NC3=NCCCCC3)c2)cc1,-7.44%
13,Oc1ccc(Nc2nc(-c3ccccc3)nc3ccccc23)cc1,10.3%
14,COc1ccc(C(=O)CCN2CCc3cc(OC)c(OC)cc3C2)cc1,68.3%
15,COc1cc2c(cc1OC)CN(CCOc1ccc(Br)cc1)CC2,-0.08%
16,COc1cc(OC)cc(C(=O)N[C@H](C(=O)OCC(=O)c2c[nH]c3ccccc23)C(C)C)c1,-5.93%
17,C=C1SC(Nc2c(C)cc(C)cc2C)=NC12CCCCC2,4.72%
18,Cc1cc(C)n(Cc2ccc(C(=O)NN)o2)n1,-3.98%
19,Cc1nc(N2CCOCC2)c2oc3ccccc3c2n1,-22.1%
20,CCOC(=O)C1CCN(c2nc(C)nc3c2oc2ccccc23)CC1,13.6%
21,CCOc1ccc(C2CC(c3ccc(CC)cc3)Nc3nc(N)nn32)cc1 (stereo not given),53.9%
